In the library only some 19% were active in any assay of this set; here they are far more common.
DT40 TDP1 no CPT = qHTS for Inhibitors of human tyrosyl-DNA phosphodiesterase 1 (TDP1): qHTS in cells in absence of CPT; DT40 Tdp1-/- hTDP1 cells, no CPT, ATP luminescence, 48 h; Potency, µM (top dose mostly 46.2 µM), without a hit: at the top dose activity change, negative = growth inhibition, actives largely listed as inhibitors; 420,000 compounds, 15% hits; AID 686978, 2013; note: potency is the fitted concentration of half-maximal effect; nearly all actives have a fitted effect of over 55% in size
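Readout: luminescence from CellTiter-Glo after 30 min in the dark at RT. Cells: DT40 Tdp1-/- with stable hTDP1, 400/well. Exposure: compounds alone, ≥48 hr, 37 °C.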
HT1080NT lethal = kills 2HG-producing HT-1080-NT fibrosarcoma cells; HT-1080-NT fibrosarcoma viability, CellTiter-Glo ATP luminescence, 48 h; Potency, µM (highest dose often 46.1 µM), for the others: at the top dose activity, negative = less viability, actives largely listed as cytotoxic; 360,000 compounds, 1.6% hits;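 note: NT is the 2HG producing partner of a matched IDH1 knockdown line; potency is the fitted concentration of half-maximal effect; 0% = DMSO-treated cells and -100% = media-only wells without cells; nearly all actives have a fitted effect of over 55% in size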
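Read-out is CellTiter-Glo luminescence after 10 minutes at room temperature, following 48 hours' compound treatment of HT-1080-NT cells (750 cells/well, RPMI, 5% FBS, 37 degrees C).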
DT40 TDP1 CPT = growth inhibition of DT40 Tdp1-/-;hTDP1 cells with camptothecin (screen for TDP1 inhibitors); AID 686979; 420,000 compounds, 12% hits; chicken DT40 Tdp1-/-;hTDP1 cells + 20 nM CPT, ATP luminescence, 48 h; Potency, µM (series often up to 46.2 µM), without a hit: at the highest dose activity change, negative = growth inhibition, hits mostly inhibitors; note: potency is the fitted concentration of half-maximal effect; nearly all actives have a fitted effect of over 55% in size
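Chicken DT40 Tdp1-/- cells complemented with human TDP1, 400 cells/well, exposed to compounds plus 20 nM camptothecin for at least 48 h at 37 C; viability read as ATP content by CellTiter-Glo luminescence.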
IL1B secr inh = inhibitors of inflammasome signaling (IL-1 beta secretion) | activity change, % at 57.5 µM | 360,000 compounds, 4.7% hits | THP-1 LPS/ATP IL-1B secretion, AlphaLISA, 16 h; stronger effect = lower value; in the data active = activity change below about -50%; inconclusive = mostly about -30% to -49%
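Secreted IL-1B measured by AlphaLISA bead assay after 16 h compound exposure of THP-1 cells; compounds (final up to 57.5 uM) added 1 h before LPS (250 ng/mL) and ATP (1.25 mM) stimulation; lower signal means less secretion.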
HT1080 IDH1KD tx = kills HT-1080 cells with IDH1 knockdown | 360,000 compounds, 2% hits | HT-1080 IDH1 knockdown viability, ATP luminescence, 48 h | Potency, µM (doses to about 46.1 µM), inactives show top-dose activity, negative = toxicity, most hits filed as cytotoxic;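 note: potency is the fitted concentration of half-maximal effect; 0% = DMSO wells and -100% = cell-free medium wells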
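Luminescent ATP read-out (CellTiter-Glo, 10 min at room temperature) after 48 h compound exposure at 37 °C gave viability of IDH1-knockdown HT-1080 cells. Activity was normalised to DMSO and cell-free wells, then fitted as concentration-response curves.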
* hit, by the source's call; u = inconclusive; x = not tested or not shown; [ ] = another dose, or the depositor's remark. Unless noted, calls come from the whole dose curve; as a rule, active = well fitted curve in the direction sought with a large enough effect; inconclusive = small, poorly fitted or top-dose-only effect, or another doubt; inactive = no such curve, though single readings can be large; an effect the other way counts as inactive or inconclusive. Unless noted, % is set by controls: 0 for no effect and ±100 for the full control effect.

SMILES | DT40 TDP1 no CPT | HT1080NT lethal | DT40 TDP1 CPT | IL1B secr inh | HT1080 IDH1KD tx
COc1ccc(OC)c(NC(=O)N2CC(C)Oc3ccc(C)cc32)c1 (stereo not drawn) | 21µM* | x | u | x | x
Oc1ccc(O)c(C=NNC(=S)NC2CC3CC2C2C=CCC32)c1 (stereo not drawn) | u | -3% | 18µM* | 69 | -27%
COc1ccc(CN(C(C)=O)c2ccccc2C(=O)O)cc1 | 26% | 10% | 0% | 0 | 17%
Cc1ccc(S(=O)(=O)N2CC3(O)CN(C(=O)OC(C)C)N(C(=O)OC(C)C)CC3(OC(=O)NC3CC3)C2)cc1 (stereo not drawn) | u | 13% | u | -21 | 18%
CCOc1ccc(S(=O)(=O)N2CCCC2)c2ccccc12 | u | -13% | u | 15 | -20%
Cc1ccc(NC(=O)CN2CCCC2c2cccs2)cc1S(=O)(=O)N1CCCCC1 (stereo not drawn) | 23µM* | -8%[9.24 µM] | 18µM* | -9 | u
COc1ccc(CN(C)Cc2c(O)ccc3cc(Br)ccc23)cc1OC | u | -21% | -28% | -25 | -10%
CSCC[C@H](NC(=O)C1CCN(S(=O)(=O)c2ccccc2)CC1)C(=O)NC1CC1 | 25% | 11% | -8% | -10 | 21%
Cc1nc(C)c(CC(=O)N2CCc3c([nH]c4ccccc34)C2c2ccccn2)s1 (stereo not drawn) | u | -14% | -7% | -14 | -10%
O=C(CNC(=O)c1ccc(F)cc1)N/N=C/c1cc(Br)ccc1OC(=O)/C=C/c1ccco1 | 2.6µM* | u | 9.2µM* | 149 | u
C[C@@H]1CN([C@@H](C)CO)C(=O)c2cc(NC(=O)Nc3ccc(F)cc3)ccc2O[C@@H]1CN(C)Cc1ccc(Oc2ccccc2)cc1 | 21µM* | u | u | 0 | 16µM*
COc1cccc(CN2C(=O)NC(C)(C3CCN(Cc4ccc(C)o4)CC3)C2=O)c1OC (stereo not drawn) | -5% | x | -5% | x | x
Cc1ccc(S(=O)(=O)N2C[C@@H]3CCCC[C@@H]3[C@@H](C)[C@H]2c2cn(Cc3ccccc3)c3ccccc23)cc1 | 7.3µM* | -2% | 6.5µM* | 5 | -2%
CCc1ccc(-n2c(=O)c3c4c(sc3n(CC(=O)c3ccc(Br)cc3)c2=O)CCC4)cc1 | 3.7µM* | x | 5.8µM* | x | x
CCN(Cc1ccncc1)C(=O)c1cc(COc2ccc(F)cc2F)on1 | -49% | -3% | u | u | -12%
C/C(=N\Nc1nc2ccccc2s1)c1ccc(Br)s1 | u | u | u | -103* | u
O=C1Nc2ccc(Br)cc2/C1=N\N=C\C1=C(N2CCOCC2)C(=C/c2ccccc2)/CC1 | 10µM* | 1% | u | 16 | 4%
CCc1nc(Nc2cc(OC)ccc2OC)c2oc3ccccc3c2n1 | u | -12% | u | 10 | -26%
COc1ccccc1-c1cc(C(=O)N2CCN(S(=O)(=O)c3ccc(C)cc3)CC2)[nH]n1 | u | -9% | 23µM* | -10 | -8%
O=[N+]([O-])c1ccc(S(=O)(=O)CC2CSc3nc4ccccc4n32)cc1 (stereo not drawn) | 12µM* | 0% | 13µM* | 57 | -10%
Cc1ccc(NC(=O)CCCc2ccccc2)nc1 | -9% | -4% | -3% | -15 | -2%
CS(=O)(=O)CCC(C(=O)OCC(=O)c1ccc(Cl)cc1)N1C(=O)c2ccccc2C1=O (stereo not drawn) | -14% | 1% | -9% | 23 | 14%
O=C(N[C@H]1C/C=C\C[C@@H](CC(=O)N(CCO)Cc2ccccc2)C(=O)NC[C@H](c2ccccc2)OC1=O)OCC1c2ccccc2-c2ccccc21 | 4.1µM* | 23µM* | 3.7µM* | 14 | u
COc1ccc(CNC(=O)c2ccc(NS(=O)(=O)c3c(C)noc3C)cc2)cc1 | -9% | -1% | -2% | 10 | 8%
CCOc1ccc(NC(=O)c2c(Nc3ccc(OC)cc3OC)sc(C(=O)c3ccc(Cl)cc3)c2N)cc1 | 13µM* | x | 12µM* | x | x
SMILES | DT40 TDP1 no CPT | HT1080NT lethal | DT40 TDP1 CPT | IL1B secr inh | HT1080 IDH1KD tx
Cc1ccc2c(O)c(C)c(=O)[nH]c2n1 | -19% | 12% | -2% | -9 | 10%
C=CCn1c(C)cc(C(=O)CSc2nc3ccccc3c(=O)[nH]2)c1C | 21µM* | -18% | 16µM* | -19 | u
O=C(c1cccc(F)c1)N1CCC2(CCCN(c3ccncc3)C2)CC1 | u | x | -5% | x | x
CSc1sc(-c2ccnc(=S)[nH]2)c(-c2ccccc2)c1C#N | 1% | 0% | 22% | 29 | 2%
O=C(c1cnn(C(=O)c2ccco2)c1)c1cc(F)ccc1O | 0% | -4% | -26% | -11 | 0%
CCOc1ccc(-c2nc(CSCC(=O)NCCc3ccccc3)c(C)o2)cc1 | 18µM* | x | u | x | x
COc1ccc(-c2cc3nc(C)c(CCC(=O)N4CCN(c5ccccc5F)CC4)c(C)n3n2)c(OC)c1 | 29µM* | x | u | x | x
CCOC(=O)C1=CCN(S(=O)(=O)c2ccc(C)cc2)C1c1ccc(Cl)cc1 (stereo not drawn) | u | u | u | 4 | u
Cc1cc(Br)ccc1NC(=O)c1ccc(NS(=O)(=O)c2c(C)noc2C)cc1 | -24% | x | -9% | x | x
Clc1ccc2c(ccc[n+]2CCC2CCCCC2)c1 | 8.9µM* | x | 10µM* | x | x
Cc1cc(C)cc(NC(=O)c2nnn(Cc3cc(C)ccc3C)c2N)c1 | u | -24% | 21µM* | 0 | u
Cc1sc2ncn(CC(=O)N(CC(=O)NC3CCCC3)Cc3cccs3)c(=O)c2c1C | u | 4% | u | -7 | -2%
CC(=O)OCC#CCSc1nc2ccccc2n1C | -8% | 0% | -13% | 12 | -21%
Cc1c(Cl)cccc1NS(=O)(=O)c1ccc(-c2ccc(=O)[nH]n2)o1 | -12% | -16% | 15% | 27 | 8%
Cc1cc(Cn2ccnc2)c(C)c([N+](=O)[O-])c1Cn1ccnc1 | u | 6% | -14% | 14 | -2%
CN(C(=O)COC(=O)c1ccc(S(=O)(=O)N2CCCCCC2)cc1)c1ccccc1 | -16% | 1% | -5% | 53 | 7%

Screening results deposited in PubChem BioAssay by National Center for Advancing Translational Sciences (NCATS).
